According to the supplement of paper PMC7411054:
Structures can show the parent of a compound that is named as a salt.

Legend:
Assay in all cases: phenotypically active (imaging signature differs from DMSO and reproducible) at any of 0.3-9 uM (binary (1 = active, 0 = inactive)); higher = active
Conditions in all cases: treatment time: 24 h
[1] = tested on: A549-ACTB-RAB5A
How it was run: (§1)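 Cells from fifteen gene-edited reporter lines (A549, HepG2 and WPMY1) were treated for 24 h at 0.3, 1, 3 or 9 µM and imaged live, four wells per condition. Features were normalised per well to solvent control wells. A condition deviated if ≥3 of 4 wells passed the 95th percentile of control Euclidean distances and was reproducible if its median replicate Pearson correlation beat the 95th percentile of non-replicates; phenotypic activity needed both.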

[2] = tested on: A549-CANX-COX4
How it was run: as §1

[3] = tested on: A549-GM130-SQSTM1
How it was run: as §1

[4] = tested on: A549-TP53BP1-CLTA
How it was run: as §1

[5] = tested on: A549-TUBA1B-RELA
How it was run: as §1

[6] = tested on: HepG2-ACTB-RAB5A
How it was run: as §1

[7] = tested on: HepG2-CANX-COX4
How it was run: as §1

[8] = tested on: HepG2-GM130-SQSTM1
How it was run: as §1

[9] = tested on: HepG2-TP53BP1-CLTA
How it was run: as §1

[10] = tested on: HepG2-TUBA1B-RELA
How it was run: as §1

[11] = tested on: WPMY1-ACTB-RAB5A
How it was run: as §1

[12] = tested on: WPMY1-CANX-COX4
How it was run: as §1

[13] = tested on: WPMY1-GM130-SQSTM1
How it was run: as §1

[14] = tested on: WPMY1-TP53BP1-CLTA
How it was run: as §1

[15] = tested on: WPMY1-TUBA1B-RELA
How it was run: as §1

Measured: phenotypically active

C=C1C[C@@]23CCC4[C@@](C)(CCC[C@@]4(C)C(=O)O[C@@H]4O[C@H](CO)C(O)[C@H](O)C4O)C2CC[C@@]1(O[C@H]1O[C@H](CO)C(O)[C@H](O)[C@H]1O[C@@H]1O[C@H](CO)[C@@H](O)[C@H](O)[C@H]1O)C3 (stereo not given in full) [Stevioside]
inactive: [1] 0 | [2] 0 | [3] 0 | [4] 0 | [5] 0 | [6] 0 | [7] 0 | [8] 0 | [9] 0 | [10] 0 | [11] 0 | [12] 0 | [13] 0 | [14] 0 | [15] 0

Brc1c(Br)c(Br)c2[nH]nnc2c1Br
inactive: [1] 0 | [2] 0 | [3] 0 | [4] 0 | [5] 0 | [6] 0 | [7] 0 | [8] 0 | [9] 0 | [10] 0 | [11] 0 | [12] 0 | [13] 0 | [14] 0 | [15] 0

NC(=O)c1cn(Cc2c(F)cccc2F)nn1 [rufinamide]
inactive: [1] 0 | [2] 0 | [3] 0 | [4] 0 | [5] 0 | [6] 0 | [7] 0 | [8] 0 | [9] 0 | [10] 0 | [11] 0 | [12] 0 | [13] 0 | [14] 0 | [15] 0

C[N+]1(C)CCC(=C(c2ccccc2)c2ccccc2)CC1 [diphemanil]
inactive: [1] 0 | [2] 0 | [3] 0 | [4] 0 | [5] 0 | [6] 0 | [7] 0 | [8] 0 | [9] 0 | [10] 0 | [11] 0 | [12] 0 | [13] 0 | [14] 0 | [15] 0

COc1ccc(Cl)cc1C(=O)NCCc1ccc(S(=O)(=O)NC(=O)NC2CCCCC2)cc1 [glyburide]
inactive: [1] 0 | [2] 0 | [3] 0 | [4] 0 | [5] 0 | [6] 0 | [7] 0 | [8] 0 | [9] 0 | [10] 0 | [11] 0 | [12] 0 | [13] 0 | [14] 0 | [15] 0

CCOc1cc([C@@H](CS(C)(=O)=O)N2C(=O)c3cccc(NC(C)=O)c3C2=O)ccc1OC [apremilast]
inactive: [1] 0 | [2] 0 | [3] 0 | [4] 0 | [5] 0 | [6] 0 | [7] 0 | [8] 0 | [9] 0 | [10] 0 | [11] 0 | [12] 0 | [13] 0 | [14] 0 | [15] 0

Cn1cnc2c(NCc3ccccc3)nc(NCCO)nc21 [Olomoucine]
inactive: [1] 0 | [2] 0 | [3] 0 | [4] 0 | [5] 0 | [6] 0 | [7] 0 | [8] 0 | [9] 0 | [10] 0 | [11] 0 | [12] 0 | [13] 0 | [14] 0 | [15] 0

Cc1ccc(Nc2nnc(-c3ccc([N+](=O)[O-])cc3)o2)cc1Cl
inactive: [1] 0 | [2] 0 | [3] 0 | [4] 0 | [5] 0 | [6] 0 | [7] 0 | [8] 0 | [9] 0 | [10] 0 | [11] 0 | [12] 0 | [13] 0 | [14] 0 | [15] 0

C[C@@H]1O[C@@H](O[C@H]2[C@H](Oc3cc(O)c4c(c3)O[C@H](c3ccc(O)cc3)CC4=O)O[C@H](CO)[C@@H](O)[C@@H]2O)[C@H](O)[C@H](O)[C@H]1O [Naringin hydrate]
inactive: [1] 0 | [2] 0 | [3] 0 | [4] 0 | [5] 0 | [6] 0 | [7] 0 | [8] 0 | [9] 0 | [10] 0 | [11] 0 | [12] 0 | [13] 0 | [14] 0 | [15] 0

CCCc1nn(C)c2c(=O)[nH]c(-c3cc(S(=O)(=O)N4CCN(C)CC4)ccc3OCC)nc12 [Sildenafil citrate]
inactive: [1] 0 | [2] 0 | [3] 0 | [4] 0 | [5] 0 | [6] 0 | [7] 0 | [8] 0 | [9] 0 | [10] 0 | [11] 0 | [12] 0 | [13] 0 | [14] 0 | [15] 0

COC(=O)[C@H]1[C@H]2C[C@H]3c4[nH]c5ccccc5c4CCN3C[C@@H]2CC[C@@H]1O [Corynanthine hydrochloride]
inactive: [1] 0 | [2] 0 | [3] 0 | [4] 0 | [5] 0 | [6] 0 | [7] 0 | [8] 0 | [9] 0 | [10] 0 | [11] 0 | [12] 0 | [13] 0 | [14] 0 | [15] 0

C#C[C@]1(O)CC[C@H]2[C@@H]3CCC4=CC(=NO)CC[C@@H]4[C@H]3CC[C@@]21CC [norelgestromin]
inactive: [1] 0 | [2] 0 | [3] 0 | [4] 0 | [5] 0 | [6] 0 | [7] 0 | [8] 0 | [9] 0 | [10] 0 | [11] 0 | [12] 0 | [13] 0 | [14] 0 | [15] 0

C[C@](N)(Cc1ccc(O)c(O)c1)C(=O)O [methyldopa]
inactive: [1] 0 | [2] 0 | [3] 0 | [4] 0 | [5] 0 | [6] 0 | [7] 0 | [8] 0 | [9] 0 | [10] 0 | [11] 0 | [12] 0 | [13] 0 | [14] 0 | [15] 0

CC1=CC(=O)CC(C)(C)C1(O)/C=C/C(C)=C\C(=O)O (mixture of isomers) [(+/-)-2-cis-4-trans-Abscisic acid]
inactive: [1] 0 | [2] 0 | [3] 0 | [4] 0 | [5] 0 | [6] 0 | [7] 0 | [8] 0 | [9] 0 | [10] 0 | [11] 0 | [12] 0 | [13] 0 | [14] 0 | [15] 0

CCC1(c2ccccc2)C(=O)NCNC1=O [primidone]
inactive: [1] 0 | [2] 0 | [3] 0 | [4] 0 | [5] 0 | [6] 0 | [7] 0 | [8] 0 | [9] 0 | [10] 0 | [11] 0 | [12] 0 | [13] 0 | [14] 0 | [15] 0

CC(C(=O)Nc1cccc(/N=C/c2c(O)ccc3ccccc23)c1)c1ccccc1 (stereo not given) [Salermide]
inactive: [1] 0 | [2] 0 | [3] 0 | [4] 0 | [5] 0 | [6] 0 | [7] 0 | [8] 0 | [9] 0 | [10] 0 | [11] 0 | [12] 0 | [13] 0 | [14] 0 | [15] 0

O=C(O)CCc1ccccc1 [Hydrocinnamic acid]
inactive: [1] 0 | [2] 0 | [3] 0 | [4] 0 | [5] 0 | [6] 0 | [7] 0 | [8] 0 | [9] 0 | [10] 0 | [11] 0 | [12] 0 | [13] 0 | [14] 0 | [15] 0

CC(C)c1ccc2oc3nc(N)c(C(=O)O)cc3c(=O)c2c1 [Amlexanox]
inactive: [1] 0 | [2] 0 | [3] 0 | [4] 0 | [5] 0 | [6] 0 | [7] 0 | [8] 0 | [9] 0 | [10] 0 | [11] 0 | [12] 0 | [13] 0 | [14] 0 | [15] 0

Nc1ncnc2c1cnn2-c1ccccc1
inactive: [1] 0 | [2] 0 | [3] 0 | [4] 0 | [5] 0 | [6] 0 | [7] 0 | [8] 0 | [9] 0 | [10] 0 | [11] 0 | [12] 0 | [13] 0 | [14] 0 | [15] 0

CN(C)CCOC(c1ccc(Cl)cc1)c1ccccn1 (stereo not given) [carbinoxamine]
inactive: [1] 0 | [2] 0 | [3] 0 | [4] 0 | [5] 0 | [6] 0 | [7] 0 | [8] 0 | [9] 0 | [10] 0 | [11] 0 | [12] 0 | [13] 0 | [14] 0 | [15] 0

COc1ccc2c(c1)c(CC(=O)O)c(C)n2C(=O)c1ccc(Cl)cc1 [indomethacin]
inactive: [1] 0 | [2] 0 | [3] 0 | [4] 0 | [5] 0 | [6] 0 | [7] 0 | [8] 0 | [9] 0 | [10] 0 | [11] 0 | [12] 0 | [13] 0 | [14] 0 | [15] 0

Cc1ccnn1-c1ccc(C(=O)N2CCN(S(=O)(=O)c3ccc(Cl)c(C(F)(F)F)c3)CC2)cc1
inactive: [1] 0 | [2] 0 | [3] 0 | [4] 0 | [5] 0 | [6] 0 | [7] 0 | [8] 0 | [9] 0 | [10] 0 | [11] 0 | [12] 0 | [13] 0 | [14] 0 | [15] 0
